Source: PubChem BioAssay AID1159580 (chemical genetic matrix, 2015)
Out of some 5,500 compounds screened, about 2,000 (36%) were called active. Not shown: some 18% with an inconclusive outcome. No stated cut-off is given here; in the data, active means normalized growth mostly below about 0.91 (no sharp cut-off); inconclusive means no clear call, values can overlap the other calls; inactive means mostly above about 0.92. This is one part of the list.

Assay: chemical genetic growth profiling, strain panel (AID 1159580);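 further: tested at 20 µM; growth read once vehicle control cultures reached saturation at 30 °C; 1 = growth at the plate median or of vehicle wells; lower values mean less growth of the strain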
Conditions: growth OD

Measured: normalized growth

COc1ccc2ccc(=O)oc2c1CC=C(C)C
active: S. cerevisiae deletion strains, locus YAL026C, strain drs2, hits give low values 0.883 | S. cerevisiae deletion strains, locus YAL030W, strain snc1, hits give low values 0.92 | S. cerevisiae deletion strains, locus YBL061C, strain skt5, hits give low values 0.912 | S. cerevisiae deletion strains, locus YBR009C, strain hhf1, hits give low values 0.769 | S. cerevisiae deletion strains, locus YBR021W, strain FUR4, hits give low values 0.662 | S. cerevisiae deletion strains, locus YBR023C, strain chs3, hits give low values 0.843 | S. cerevisiae deletion strains, locus YBR229C, strain ROT2, hits give low values 0.885 | S. cerevisiae deletion strains, locus YBR231C, strain swc5, hits give low values 0.866 | S. cerevisiae deletion strains, locus YBR279W, strain paf1, hits give low values 0.929 | S. cerevisiae deletion strains, locus YCL011C, strain gbp2, hits give low values 0.787 | S. cerevisiae deletion strains, locus YCL016C, strain dcc1, hits give low values 0.891 | S. cerevisiae deletion strains, locus YCL029C, strain bik1, hits give low values 0.826 | S. cerevisiae deletion strains, locus YCL061C, strain MRC1, hits give low values 0.835 | S. cerevisiae deletion strains, locus YCL069W, strain vba3, hits give low values 0.919 | S. cerevisiae deletion strains, locus YCR088W, strain abp1, hits give low values 0.915 | S. cerevisiae deletion strains, locus YDL035C, strain GPR1, hits give low values 0.794 | S. cerevisiae deletion strains, locus YDL040C, strain nat1, hits give low values 0.91 | S. cerevisiae deletion strains, locus YDL074C, strain BRE1, hits give low values 0.752 | S. cerevisiae deletion strains, locus YDL101C, strain DUN1, hits give low values 0.768 | S. cerevisiae deletion strains, locus YDL192W, strain arf1, hits give low values 0.794 | S. cerevisiae deletion strains, locus YDR001C, strain nth1, hits give low values 0.909 | S. cerevisiae deletion strains, locus YDR101C, strain arx1, hits give low values 0.823 | S. cerevisiae deletion strains, locus YDR137W, strain rgp1, hits give low values 0.715 | S. cerevisiae deletion strains, locus YDR159W, strain sac3, hits give low values 0.771 | S. cerevisiae deletion strains, locus YDR162C, strain NBP2, hits give low values 0.645 | S. cerevisiae deletion strains, locus YDR318W, strain mcm21, hits give low values 0.741 | S. cerevisiae deletion strains, locus YDR388W, hits give low values 0.89 | S. cerevisiae deletion strains, locus YDR392W, strain spt3, hits give low values 0.396 | S. cerevisiae deletion strains, locus YDR502C, strain sam2, hits give low values 0.788 | S. cerevisiae deletion strains, locus YEL003W, strain gim4, hits give low values 0.832 | S. cerevisiae deletion strains, locus YEL061C, strain CIN8, hits give low values 0.774 | S. cerevisiae deletion strains, locus YER016W, strain bim1, hits give low values 0.91 | S. cerevisiae deletion strains, locus YER110C, hits give low values 0.873 | S. cerevisiae deletion strains, locus YER155C, strain BEM2 (second series), hits give low values 0.434 | S. cerevisiae deletion strains, locus YER155C, strain BEM2, hits give low values 0.657 | S. cerevisiae deletion strains, locus YER167W, strain BCK2, hits give low values 0.561 | S. cerevisiae deletion strains, locus YGL078C, strain dbp3, hits give low values 0.917 | S. cerevisiae deletion strains, locus YGL086W, strain mad1, hits give low values 0.844 | S. cerevisiae deletion strains, locus YGL167C, strain pmr1, hits give low values 0.908 | S. cerevisiae deletion strains, locus YGL227W, strain vid30, hits give low values 0.875 | S. cerevisiae deletion strains, locus YGL240W, strain doc1, hits give low values 0.701 | S. cerevisiae deletion strains, locus YGL248W, strain PDE1, hits give low values 0.704 | S. cerevisiae deletion strains, locus YGL253W, strain hxk2, hits give low values 0.818 | S. cerevisiae deletion strains, locus YGR135W, strain pre9, hits give low values 0.75 | S. cerevisiae deletion strains, locus YGR252W, strain gcn5, hits give low values 0.583 | S. cerevisiae deletion strains, locus YHR013C, strain ard1, hits give low values 0.801 | S. cerevisiae deletion strains, locus YHR030C, strain SLT2, hits give low values 0.831 | S. cerevisiae deletion strains, locus YHR079C, strain IRE1 (second series), hits give low values 0.896 | S. cerevisiae deletion strains, locus YHR094C, strain hxt1, hits give low values 0.898 | S. cerevisiae deletion strains, locus YHR129C, strain ARP1, hits give low values 0.741 | S. cerevisiae deletion strains, locus YHR142W, strain chs7, hits give low values 0.739 | S. cerevisiae deletion strains, locus YHR200W, strain rpn10, hits give low values 0.812 | S. cerevisiae deletion strains, locus YIL066C, strain RNR3, hits give low values 0.622 | S. cerevisiae deletion strains, locus YIL125W, strain kgd1, hits give low values 0.888 | S. cerevisiae deletion strains, locus YIR030C, strain dcg1, hits give low values 0.841 | S. cerevisiae deletion strains, locus YJL092W, strain hpr5, hits give low values 0.896 | S. cerevisiae deletion strains, locus YJL095W, strain BCK1, hits give low values 0.566 | S. cerevisiae deletion strains, locus YJL129C, strain trk1, hits give low values 0.866 | S. cerevisiae deletion strains, locus YJL134W, strain LCB3, hits give low values 0.921 | S. cerevisiae deletion strains, locus YJL164C, strain tpk1, hits give low values 0.883 | S. cerevisiae deletion strains, locus YJL166W, strain qcr8, hits give low values 0.803 | S. cerevisiae deletion strains, locus YJL187C, strain SWE1 (second series), hits give low values 0.783 | S. cerevisiae deletion strains, locus YJR043C, strain POL32, hits give low values 0.538 | S. cerevisiae deletion strains, locus YKL009W, strain mrt4, hits give low values 0.873 | S. cerevisiae deletion strains, locus YKL068W, hits give low values 0.898 | S. cerevisiae deletion strains, locus YKL085W, strain MDH1 (second series), hits give low values 0.916 | S. cerevisiae deletion strains, locus YKL085W, strain MDH1, hits give low values 0.916 | S. cerevisiae deletion strains, locus YKR001C, strain vps1, hits give low values 0.589 | S. cerevisiae deletion strains, locus YKR026C, strain gcn3, hits give low values 0.906 | S. cerevisiae deletion strains, locus YKR091W, strain srl3, hits give low values 0.926 | S. cerevisiae deletion strains, locus YLL001W, strain dnm1, hits give low values 0.87 | S. cerevisiae deletion strains, locus YLL026W, hits give low values 0.857 | S. cerevisiae deletion strains, locus YLR027C, strain aat2, hits give low values 0.845 | S. cerevisiae deletion strains, locus YLR039C, strain RIC1, hits give low values 0.438 | S. cerevisiae deletion strains, locus YLR058C, strain SHM2, hits give low values 0.794 | S. cerevisiae deletion strains, locus YLR102C, strain apc9, hits give low values 0.891 | S. cerevisiae deletion strains, locus YLR221C, strain rsa3, hits give low values 0.871 | S. cerevisiae deletion strains, locus YLR258W, strain gsy2, hits give low values 0.848 | S. cerevisiae deletion strains, locus YLR262C, strain YPT6 (second series), hits give low values 0.642 | S. cerevisiae deletion strains, locus YLR262C, strain YPT6, hits give low values 0.476 | S. cerevisiae deletion strains, locus YLR268W, strain sec22, hits give low values 0.723 | S. cerevisiae deletion strains, locus YLR320W, strain mms22, hits give low values 0.607 | S. cerevisiae deletion strains, locus YLR330W, strain CHS5, hits give low values 0.658 | S. cerevisiae deletion strains, locus YLR342W, strain FKS1 (second series), hits give low values 0.705 | S. cerevisiae deletion strains, locus YLR357W, strain rsc2, hits give low values 0.761 | S. cerevisiae deletion strains, locus YLR370C, strain arc18, hits give low values 0.899 | S. cerevisiae deletion strains, locus YLR371W, strain rom2, hits give low values 0.889 | S. cerevisiae deletion strains, locus YLR418C, strain cdc73, hits give low values 0.492 | S. cerevisiae deletion strains, locus YML032C, strain rad52, hits give low values 0.779 | S. cerevisiae deletion strains, locus YML120C, strain ndi1, hits give low values 0.822 | S. cerevisiae deletion strains, locus YML124C, strain tub3, hits give low values 0.859 | S. cerevisiae deletion strains, locus YMR058W, strain fet3, hits give low values 0.89 | S. cerevisiae deletion strains, locus YMR078C, strain ctf18, hits give low values 0.891 | S. cerevisiae deletion strains, locus YMR125W, strain sto1, hits give low values 0.81 | S. cerevisiae deletion strains, locus YMR129W, hits give low values 0.904 | S. cerevisiae deletion strains, locus YMR205C, strain PFK2, hits give low values 0.659 | S. cerevisiae deletion strains, locus YMR223W, strain ubp8, hits give low values 0.797 | S. cerevisiae deletion strains, locus YMR263W, strain SAP30, hits give low values 0.826 | S. cerevisiae deletion strains, locus YNL067W, strain RPL9B, hits give low values 0.762 | S. cerevisiae deletion strains, locus YNL071W, strain lat1, hits give low values 0.672 | S. cerevisiae deletion strains, locus YNL153C, strain GIM3, hits give low values 0.713 | S. cerevisiae deletion strains, locus YNL233W, strain BNI4, hits give low values 0.567 | S. cerevisiae deletion strains, locus YNL271C, strain bni1, hits give low values 0.907 | S. cerevisiae deletion strains, locus YNL298W, strain CLA4, hits give low values 0.829 | S. cerevisiae deletion strains, locus YNL307C, strain MCK1, hits give low values 0.381 | S. cerevisiae deletion strains, locus YNL322C, strain KRE1 (second series), hits give low values 0.807 | S. cerevisiae deletion strains, locus YNL322C, strain KRE1, hits give low values 0.804 | S. cerevisiae deletion strains, locus YNR049C, strain mso1, hits give low values 0.914 | S. cerevisiae deletion strains, locus YNR052C, strain pop2, hits give low values 0.909 | S. cerevisiae deletion strains, locus YOL147C, strain pex11, hits give low values 0.726 | S. cerevisiae deletion strains, locus YOR001W, strain rrp6, hits give low values 0.889 | S. cerevisiae deletion strains, locus YOR069W, strain VPS5, hits give low values 0.89 | S. cerevisiae deletion strains, locus YOR070C, strain gyp1, hits give low values 0.917 | S. cerevisiae deletion strains, locus YOR136W, strain idh2, hits give low values 0.911 | S. cerevisiae deletion strains, locus YOR144C, strain elg1, hits give low values 0.855 | S. cerevisiae deletion strains, locus YOR184W, strain ser1, hits give low values 0.481 | S. cerevisiae deletion strains, locus YOR265W, strain rbl2, hits give low values 0.921 | S. cerevisiae deletion strains, locus YOR270C, strain vph1, hits give low values 0.532 | S. cerevisiae deletion strains, locus YOR290C, strain snf2, hits give low values 0.712 | S. cerevisiae deletion strains, locus YOR316C, strain cot1, hits give low values 0.864 | S. cerevisiae deletion strains, locus YPL078C, strain atp4, hits give low values 0.845 | S. cerevisiae deletion strains, locus YPR119W, strain clb2, hits give low values 0.888 | S. cerevisiae deletion strains, locus YPR163C, strain tif3, hits give low values 0.796 | S. cerevisiae deletion strains, locus YPR167C, strain met16, hits give low values 0.799 | S. cerevisiae deletion strains, strain wtn01, hits give low values 0.843 | S. cerevisiae strains, strain wild type, hits give low values 0.798
inactive: S. cerevisiae deletion strains, locus YAL021C, strain ccr4, hits give low values 1.02 | S. cerevisiae deletion strains, locus YBR171W, strain sec66, hits give low values 0.896 | S. cerevisiae deletion strains, locus YDL005C, strain med2, hits give low values 0.948 | S. cerevisiae deletion strains, locus YDL185W, strain tfp1, hits give low values 0.928 | S. cerevisiae deletion strains, locus YDR069C, strain doa4, hits give low values 1.03 | S. cerevisiae deletion strains, locus YDR195W, strain ref2 1.02 | S. cerevisiae deletion strains, locus YDR297W, strain sur2, hits give low values 0.934 | S. cerevisiae deletion strains, locus YDR334W, strain swr1, hits give low values 0.936 | S. cerevisiae deletion strains, locus YDR335W, strain msn5, hits give low values 0.95 | S. cerevisiae deletion strains, locus YEL037C, strain rad23, hits give low values 0.935 | S. cerevisiae deletion strains, locus YEL061C, strain CIN8 (second series), hits give low values 0.921 | S. cerevisiae deletion strains, locus YER015W, strain faa2, hits give low values 0.935 | S. cerevisiae deletion strains, locus YER111C, strain swi4, hits give low values 0.942 | S. cerevisiae deletion strains, locus YFR010W, strain ubp6, hits give low values 0.923 | S. cerevisiae deletion strains, locus YGL173C, strain kem1, hits give low values 0.94 | S. cerevisiae deletion strains, locus YHR027C, strain rpn1, hits give low values 0.957 | S. cerevisiae deletion strains, locus YIL073C, strain SPO22, hits give low values 0.85 | S. cerevisiae deletion strains, locus YJL095W, strain BCK1 (second series), hits give low values 0.936 | S. cerevisiae deletion strains, locus YJL115W, strain asf1, hits give low values 0.967 | S. cerevisiae deletion strains, locus YJL154C, strain vps35, hits give low values 0.944 | S. cerevisiae deletion strains, locus YJL168C, strain set2, hits give low values 0.941 | S. cerevisiae deletion strains, locus YJL187C, strain SWE1, hits give low values 0.937 | S. cerevisiae deletion strains, locus YKL160W, strain elf1, hits give low values 0.912 | S. cerevisiae deletion strains, locus YLL041C, strain sdh2, hits give low values 0.945 | S. cerevisiae deletion strains, locus YLR342W, strain FKS1, hits give low values 0.923 | S. cerevisiae deletion strains, locus YLR384C, strain iki3, hits give low values 0.957 | S. cerevisiae deletion strains, locus YML016C, strain PPZ1, hits give low values 0.926 | S. cerevisiae deletion strains, locus YMR231W, strain pep5, hits give low values 0.935 | S. cerevisiae deletion strains, locus YMR307W, strain GAS1, hits give low values 0.706 | S. cerevisiae deletion strains, locus YNL209W, strain ssb2, hits give low values 0.958 | S. cerevisiae deletion strains, locus YNL248C, strain rpa49, hits give low values 0.971 | S. cerevisiae deletion strains, locus YNL250W, strain rad50, hits give low values 0.918 | S. cerevisiae deletion strains, locus YOL012C, strain htz1 0.768 | S. cerevisiae deletion strains, locus YOR061W, strain CKA2, hits give low values 0.929 | S. cerevisiae deletion strains, locus YOR080W, strain dia2, hits give low values 0.93 | S. cerevisiae deletion strains, locus YOR083W, strain WHI5, hits give low values 0.895 | S. cerevisiae deletion strains, locus YOR106W, strain vam3, hits give low values 0.917 | S. cerevisiae deletion strains, locus YPL051W, strain arl3, hits give low values 0.931 | S. cerevisiae deletion strains, locus YPL106C, strain sse1, hits give low values 0.917 | S. cerevisiae deletion strains, locus YPL240C, strain hsp82, hits give low values 0.96 | S. cerevisiae deletion strains, locus YPR141C, strain kar3, hits give low values 0.937
